Measured values reported in PubChem BioAssay (NCATS).
Inconclusive results are not listed. Active and inactive are the calls of the source. Calls follow the shape of the dose curve; as a rule, active = well fitted curve in the direction sought with a large enough effect; inconclusive = small, poorly fitted or top-dose-only effect, or another doubt; inactive = no such curve, though single readings can be large; an effect the other way counts as inactive or inconclusive.

Assays:
NIH3T3 = experiment: qHTS assay to identify novel small-molecules to repurpose for Merkel cell carcinoma treatment (AID 1296009); settings: MCC and control cell lines, CellTiter-Glo viability, 72 h; at 44.8 µM (top of the series) unless noted; also: nearly all actives have a fitted effect of over 60% in size
Summary of the method: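 72 hr, 37 degree celsius; NPC 8-pt / MIPE 11-pt dose response; compound pinned in DMSO; CellTiter-Glo, 10 min RT, luminescence; normalized to no-cell and DMSO controls.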

C33A = experiment: Primary qHTS to identify gynecologic anti-cancer compounds using libraries of approved drugs and bioactive compounds (AID 1345084); settings: Gynecologic cancer cell panel viability, ATPlite luminescence, 48 h; series mostly up to 57.5 µM; also: nearly all actives have a fitted effect of over 55% in size
Summary of the method: (§1)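 Cells, 1,000 per well, plated 16 h, then exposed 48 h at 37 C to compounds. Viability by ATPlite luminescence after 15 min at room temperature.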

CAOV3 = experiment: as above; settings: Gynecologic cancer cell panel viability, ATPlite luminescence, 48 h; series mostly up to 57.5 µM
Summary of the method: as §1

CASKI = experiment: as above; settings: Gynecologic cancer cell panel viability, ATPlite luminescence, 48 h; series mostly up to 57.5 µM
Summary of the method: as §1

Es-2 = experiment: as above; settings: Gynecologic cancer cell panel viability, ATPlite luminescence, 48 h; series mostly up to 57.5 µM
Summary of the method: as §1

HeLa = experiment: as above; settings: Gynecologic cancer cell panel viability, ATPlite luminescence, 48 h; series mostly up to 57.5 µM
Summary of the method: as §1

Hek293T = experiment: as above; settings: Gynecologic cancer cell panel viability, ATPlite luminescence, 48 h, control line for the selectivity index; series mostly up to 57.5 µM
Summary of the method: as §1

JEG-3 = experiment: as above; settings: Gynecologic cancer cell panel viability, ATPlite luminescence, 48 h; series mostly up to 57.5 µM
Summary of the method: as §1

OV90 = experiment: as above; settings: Gynecologic cancer cell panel viability, ATPlite luminescence, 48 h; series mostly up to 57.5 µM
Summary of the method: as §1

PA-1 = experiment: as above; settings: Gynecologic cancer cell panel viability, ATPlite luminescence, 48 h; series mostly up to 57.5 µM
Summary of the method: as §1

SKOV3 = experiment: as above; settings: Gynecologic cancer cell panel viability, ATPlite luminescence, 48 h; series mostly up to 57.5 µM
Summary of the method: as §1

Tov-21-G = experiment: as above; settings: Gynecologic cancer cell panel viability, ATPlite luminescence, 48 h; series mostly up to 57.5 µM
Summary of the method: as §1

Tov112D = experiment: as above; settings: Gynecologic cancer cell panel viability, ATPlite luminescence, 48 h; series mostly up to 57.5 µM
Summary of the method: as §1

Measured: Potency

COC(=O)c1ccc(OC)cc1O[C@@H]1O[C@H](CO[C@@H]2OC[C@@H](O)[C@H](O)[C@H]2O)[C@@H](O)[C@H](O)[C@H]1O
inactive: NIH3T3 inactive [at 17.4 µM] | C33A | CAOV3 | CASKI | Es-2 | HeLa | Hek293T | JEG-3 | OV90 | PA-1 | SKOV3 | Tov-21-G | Tov112D

CCC1(O)CC2c3cc(OC)c(OC)cc3CCN2CC1CC(C)C (centres undefined)
inactive: all assays above

COc1c(O)cc2c(c1O)C(=O)O[C@H](C)[C@H]2O
inactive: all assays above

COC(=O)C1=CO[C@@H](O[C@@H]2O[C@H](CO[C@@H]3O[C@H](CO)[C@@H](O)[C@H](O)[C@H]3O)[C@@H](O)[C@H](O)[C@H]2O)[C@@H]2C(CO)=CC[C@H]12
inactive: NIH3T3 inactive [at 17.4 µM] | C33A | CAOV3 | CASKI | Es-2 | HeLa | Hek293T | JEG-3 | OV90 | PA-1 | SKOV3 | Tov-21-G | Tov112D

Cc1cc(-n2c(=O)[nH]c(=O)n(C)c2=O)ccc1Oc1ccc(SC(F)(F)F)cc1
inactive: all assays above

C=C1CC/C=C(/CO)C(=O)C[C@@H]2[C@@H]1C[C@@]2(C)COC(C)=O
inactive: all assays above

C/C=C1/[C@H](O[C@@H]2O[C@H](CO)[C@@H](O)[C@H](O)[C@H]2O)OC=C(C(=O)OC)[C@H]1CC(=O)OCCc1ccc(O)c(O)c1
inactive: NIH3T3 inactive [at 17.4 µM] | C33A | CAOV3 | CASKI | Es-2 | HeLa | Hek293T | JEG-3 | OV90 | PA-1 | SKOV3 | Tov-21-G | Tov112D

CCCC/C=C\CCCCCc1cc(=O)c2ccccc2n1C
inactive: all assays above

CC1CCC2(C(=O)O)CCC3(C)C(=CCC4C5(C)CCC(O)C(C)(C(=O)O)C5CCC43C)C2C1(C)O (centres undefined)
inactive: NIH3T3 inactive [at 17.4 µM] | C33A | CAOV3 | CASKI | Es-2 | HeLa | Hek293T | JEG-3 | OV90 | PA-1 | SKOV3 | Tov-21-G | Tov112D

Cc1c(O)cc2c(c1O)COC1(O)CCCOC21 (centres undefined)
inactive: all assays above

CC(C/C=C/C(C)(C)O)C1CCC(C)(O)C(O)C1 (centres undefined)
inactive: all assays above

C/C(=C\CC/C(C)=C/CC[C@]1(C)CCc2cc(O)cc(C)c2O1)CC/C=C(\C)C(=O)O
inactive: NIH3T3 inactive [at 17.4 µM] | C33A | CAOV3 | CASKI | Es-2 | HeLa | Hek293T | JEG-3 | OV90 | PA-1 | SKOV3 | Tov-21-G | Tov112D

CC1(C)C[C@@H]2[C@H](C1)[C@@]1(C)C[C@]13C(O)OC[C@]3(O)[C@H]2O (some centres undefined)
inactive: all assays above
